# In PubChem BioAssay (NCATS):
# “And” between values parts separate entries of the source, which are not always exact repeats. Equal entries are not always repeated. A number with no mark means an inactive call. Results filed as inconclusive are left out. Where a call stands in place of a potency, no number is given. The source made the active and inactive calls. Unless noted, calls follow the shape of the dose curve; as a rule, active = well fitted curve in the direction sought with a large enough effect; inconclusive = small, poorly fitted or top-dose-only effect, or another doubt; inactive = no such curve, though single readings can be large; an effect the other way counts as inactive or inconclusive.
# How the values were obtained:
# [1] = Cell Viability - SH-SY5Y (AID 544); settings: SH-SY5Y neuroblastoma cell viability; viability change, negative = cytotoxic: at 92.2 µM (top of the series);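 also: cells exposed to compound for 40 hours; nearly all actives have a fitted effect of over 55% in size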
# Outline: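 Cells were plated at 1500 per well and allowed 5 hr at 37 °C. Compounds were added across a concentration range and incubated 40 hr at 37 °C. CellTiter-Glo was added for 20 min at room temperature before luminescence reading.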
# [2] = Cell Viability - Mesenchymal (AID 546);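 also: cells exposed to compound for 40 hours before reading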
# Outline: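 CellTiter-Glo luminescence (intracellular ATP, 20 min room temperature) after 40 hr compound exposure at 37 °C of 1000 glomerulus-derived human kidney mesenchymal cells/well; AC50 values obtained by fitting qHTS concentration-response data to the Hill equation.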
# [3] = Cellular Toxicity (caspase-3) HUV-EC-C (AID 656)
# Outline: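 Concentration-dependent caspase 3/7 induction was assessed in HUV-EC-C cells exposed for 16 hours. Data scaled between DMSO and tamoxifen (100 uM) controls.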
# [4] = Cellular Toxicity (caspase-3) Mesangial (AID 660);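 also: combined caspase 3 and 7 activity read by Caspase-Glo luminescence; cells exposed to compound for 16 h before the caspase read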
# Outline: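 Seed cells derived from normal human renal glomeruli, incubate 5 h, add compounds across concentrations and incubate 16 h at 37 °C. Caspase 3/7 activation is then quantified by luciferase light, with AC50 derived by Hill modeling.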
# [5] = MultiTox-Fluor Cytotoxicity Assay - LYMP1-002 - Live Cells (AID 955)
# Outline: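 Cells were seeded at 2500 per well and incubated 5 hr. Compounds were then added for 16 hr at 37 C, followed by MultiTox-Fluor reagent for 60 min at room temperature and fluorescence reading of viable-cell protease signal.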
# [6] = Cell Viability - LYMP2-005 (AID 967)
# Outline: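 Luciferase-based ATP quantitation served as the viability measure in human lymphoblastoid LYMP2-005 cells exposed to test compounds for 24 h at 37 C in complete culture medium. Potency (AC50) was obtained by fitting concentration-response curves with the Hill equation.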
# [7] = Cell Viability - LYMP2-017 (AID 972); also: nearly all actives have a fitted effect of over 55% in size
# Outline: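 Cytotoxicity is scored as a concentration-dependent drop in cellular ATP in a human lymphoblastoid line after 24 hr treatment at 37 C. Values are AC50s from Hill-equation modelling.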
# [8] = Cell Viability - LYMP2-023 (AID 975);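 also: cellular ATP measured by luciferase luminescence as viability proxy; nearly all actives have a fitted effect of over 55% in size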
# Outline: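 Steps: seed 2500 human lymphoblastoid cells per well, incubate 5 hr at 37 C, add compound for 24 hr at 37 C, add CellTiter-Glo, hold 30 min at room temperature, read luminescence. AC50 derived by Hill modelling.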
# [9] = Cell Viability - LYMP2-002 (AID 977);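 also: compound exposure lasted 24 h at 37 °C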
# Outline: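 Human lymphoblastoid cells (2500/well) in complete medium were preincubated 5 hr at 37 C, then exposed to compounds for 24 hr at 37 C. Intracellular ATP was read by CellTiter-Glo luminescence; AC50 came from Hill-equation concentration-response fits.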
# [10] = qHTS assay for small molecule disruptors of the mitochondrial membrane potential - 1 hr assay (AID 651754; calls by dose curve; also: nearly all actives have a fitted effect of over 35% in size)
# Outline: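 Loss of mitochondrial potential shifts the cationic dye from red mitochondrial aggregates to green cytoplasmic monomers. Cells (HepG2) are treated with compound for 1 hr before a 30 min dye incubation at 37C.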
# [11] = qHTS assay for small molecule disruptors of the mitochondrial membrane potential - 5 hr assay (AID 651755; calls by dose curve; also: nearly all actives have a fitted effect of over 40% in size)
# Outline: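 Membrane-potential dye readout: red aggregate (540 ex/590 em) versus green monomer (490 ex/535 em) fluorescence after 30 min dye loading, following 5 hr compound exposure at 37C of overnight-plated HepG2 cells.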
# [12] = qHTS assay for environmental chemicals that activate the Aryl hydrocarbon Receptor (AhR) signaling pathway (AID 651777); settings: 1A2-DRE human hepatoma cells, luciferase, 24 h; activation: stronger effect = higher value; also: nearly all actives have a fitted effect of over 15% in size
# Outline: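 Induction of CYP1A2 transcription through AhR is detected by luciferase in 1A2-DRE hepatoma cells. Compounds or DMSO act for 24 hr at 37 C before a 30 min One-Glo step at room temperature.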
# [13] = molecular target: Nuclear receptor ROR-gamma (Homo sapiens) (UniProt P51449); experiment: qHTS assay for small molecule antagonists of the retinoid-related orphan receptor gamma (ROR-gamma) signaling pathway (AID 651802);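 also: CHO cells with doxycycline-induced ROR-gamma expression; nearly all actives have a fitted effect of over 60% in size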
# Chain of Nuclear receptor ROR-gamma (Homo sapiens) (P51449 whole entry, looked up): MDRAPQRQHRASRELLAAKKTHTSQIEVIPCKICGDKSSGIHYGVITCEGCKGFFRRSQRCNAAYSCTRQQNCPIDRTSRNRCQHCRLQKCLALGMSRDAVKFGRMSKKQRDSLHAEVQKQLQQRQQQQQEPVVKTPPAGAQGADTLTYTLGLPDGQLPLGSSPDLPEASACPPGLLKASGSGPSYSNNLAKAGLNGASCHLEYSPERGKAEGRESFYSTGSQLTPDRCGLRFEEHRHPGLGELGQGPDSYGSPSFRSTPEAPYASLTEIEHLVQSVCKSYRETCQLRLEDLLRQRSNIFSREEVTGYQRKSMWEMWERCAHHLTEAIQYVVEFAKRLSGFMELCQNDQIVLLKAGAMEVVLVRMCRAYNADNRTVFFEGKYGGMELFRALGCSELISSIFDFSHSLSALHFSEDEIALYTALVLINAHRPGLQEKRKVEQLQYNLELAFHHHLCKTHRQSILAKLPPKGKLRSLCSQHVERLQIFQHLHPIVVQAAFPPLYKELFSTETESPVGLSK
# Outline: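 Steps: cells dispensed; compound or DMSO transferred by pin tool; doxycycline added to induce the ROR response element-driven luciferase; plates held 16hr at 37C; ONE-Glo added and luminescence measured.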
# [14] = molecular target: Nuclear receptor subfamily 1 group I member 2 (Rattus norvegicus) (UniProt Q9R1A7); experiment: qHTS assay for small molecule activators of the rat pregnane X receptor (rPXR) signaling pathway (AID 651751; call rule not given here); settings: rPXR reporter cells, luciferase (One-Glo), 24 h
# Chain of Nuclear receptor subfamily 1 group I member 2 (Rattus norvegicus) (Q9R1A7 whole entry, looked up): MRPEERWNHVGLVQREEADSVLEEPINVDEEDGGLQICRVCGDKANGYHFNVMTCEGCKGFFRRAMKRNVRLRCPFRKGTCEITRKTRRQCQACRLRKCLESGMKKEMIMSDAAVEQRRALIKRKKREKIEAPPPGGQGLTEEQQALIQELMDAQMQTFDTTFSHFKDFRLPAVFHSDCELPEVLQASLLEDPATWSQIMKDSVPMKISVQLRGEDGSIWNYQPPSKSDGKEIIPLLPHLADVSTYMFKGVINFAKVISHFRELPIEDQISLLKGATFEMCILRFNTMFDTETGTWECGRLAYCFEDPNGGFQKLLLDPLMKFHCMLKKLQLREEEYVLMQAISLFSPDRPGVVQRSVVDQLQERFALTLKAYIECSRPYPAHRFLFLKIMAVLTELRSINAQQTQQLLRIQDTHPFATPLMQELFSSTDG
# [15] = Cellular Toxicity (caspase-3) SHSY5Y (AID 657);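 also: cells exposed to compound for 16 hours at 37 °C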
# Outline: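 Readout: caspase-cleaved peptide-aminoluciferin substrate driving luciferase light in SH-SY5Y neuroblastoma cells after 16 h treatment. Response normalized to DMSO and 10 uM staurosporine controls.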
# [16] = Cellular Toxicity (caspase-3) H-4-II-E (AID 663); settings: Potency: caspase-3 activation;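 also: cells exposed to compound for 16 hr before readout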
# Outline: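 Caspase 3/7 activation measured by luminescent aminoluciferin substrate cleavage after 16 hr compound treatment of H-4-II-E cells in complete medium. Increase normalized between DMSO (basal) and 100 uM tamoxifen (100%); Hill-equation AC50 from concentration-response.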
# [17] = molecular target: Cytochrome P450 3A4 (Homo sapiens) (UniProt P08684); experiment: qHTS Assay for Inhibitors and Substrates of Cytochrome P450 3A4 (AID 884); also: nearly all actives have a fitted effect of over 50% in size; also: potency is read from the fitted curve at half-maximal effect
# Chain of Cytochrome P450 3A4 (Homo sapiens) (P08684 whole entry, looked up): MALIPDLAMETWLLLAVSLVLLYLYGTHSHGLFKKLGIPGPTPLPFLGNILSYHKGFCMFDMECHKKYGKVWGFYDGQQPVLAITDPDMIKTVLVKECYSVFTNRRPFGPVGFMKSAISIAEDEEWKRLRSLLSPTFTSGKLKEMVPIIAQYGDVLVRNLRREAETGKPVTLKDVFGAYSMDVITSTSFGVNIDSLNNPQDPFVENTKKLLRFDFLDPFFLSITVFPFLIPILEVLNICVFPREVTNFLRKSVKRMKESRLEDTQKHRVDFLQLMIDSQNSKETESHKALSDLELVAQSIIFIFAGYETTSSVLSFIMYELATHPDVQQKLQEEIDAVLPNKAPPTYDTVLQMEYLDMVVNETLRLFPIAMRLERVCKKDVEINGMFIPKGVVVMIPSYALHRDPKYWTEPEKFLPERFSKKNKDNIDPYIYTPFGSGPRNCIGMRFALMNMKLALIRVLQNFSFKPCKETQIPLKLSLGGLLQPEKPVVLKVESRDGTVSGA
# Outline: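 Luminescent readout of luciferin produced by CYP3A4 (20 nM) dealkylation of Luciferin-PPXE, 25 uM (its KM). NADPH-driven reaction ran 60 min at RT after 10 min compound preincubation; data scaled to 57 uM ketoconazole as 100% inhibition.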
# [18] = MultiTox-Fluor Cytotoxicity Assay - LYMP1-001 - Live Cells (AID 947)
# [19] = molecular target: Tumor necrosis factor (Homo sapiens) (UniProt P01375); experiment: qHTS assay to identify small molecules that stimulate Tumor Necrosis Factor-alpha (TNF-alpha) secretion (AID 651757; active = well fitted curve in the direction sought with a large enough effect in the signal ratio; the % refers to the signal ratio)
# Chain of Tumor necrosis factor (Homo sapiens) (P01375 whole entry, looked up): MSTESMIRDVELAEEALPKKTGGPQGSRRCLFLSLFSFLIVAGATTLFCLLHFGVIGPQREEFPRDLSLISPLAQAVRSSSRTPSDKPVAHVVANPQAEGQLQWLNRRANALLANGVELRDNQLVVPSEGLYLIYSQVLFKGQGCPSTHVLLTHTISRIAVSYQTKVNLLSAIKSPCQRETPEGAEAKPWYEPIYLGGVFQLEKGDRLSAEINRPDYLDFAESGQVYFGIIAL
# Outline: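 Human monocytic THP-1 cells are plated, treated with compound and held at 37 C for 17 hrs. Labeled anti-TNF-alpha antibody mixture is then added; after 3 hr at room temperature, TR-FRET signal reports secreted TNF-alpha.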
# [20] = Cell Viability - LYMP1-002 - Assay at 16 hr (AID 948)
# Outline: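 In this qHTS, lymphoblastoid LYMP1-002 cells (human) receive compounds for 16 hr at 37 C. Viability is taken from CellTiter-Glo ATP luminescence, and AC50 derives from standard Hill fits.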
SMILES,Potency [1],Potency [2],outcome [3],outcome [4],outcome [5],Potency [6],Potency [7],Potency [8],Potency [9],Potency [10],Potency [11],activation [12],Potency [13],max response [14],outcome [15],Potency [16],Potency [17],outcome [18],outcome [19],outcome [20]
Nc1ccc(Oc2ccc(N)cc2)cc1,inactive,inactive,inactive,inactive,inactive,inactive,inactive,inactive,inactive,inactive,inactive,2.36% and 5.82%,inactive,6.46% and 5.6%,–,–,–,–,–,–
ClCC(Cl)CCl,inactive,inactive,inactive,inactive,inactive,inactive,inactive,inactive,inactive,inactive,inactive,–,inactive,8.27% and 1.68%,inactive,inactive,inactive,inactive,inactive,–
CC(Cl)CCl (configuration not stated),inactive,inactive,inactive,inactive,inactive,inactive,inactive,inactive,inactive,inactive,inactive,0.102%,inactive,3.07%,inactive,inactive,inactive,inactive,inactive,inactive
C=CC(=O)OCC(C)C,inactive,inactive,inactive,inactive,inactive,inactive,–,inactive,inactive,–,–,0.0769%,inactive,-2.18%,inactive,inactive,inactive,inactive,inactive,inactive
O=[N+]([O-])c1cccc(O)c1,inactive,inactive,inactive,inactive,inactive,inactive,inactive,inactive,inactive,–,–,1.58%,inactive,6%,inactive,–,inactive,inactive,inactive,inactive
C=C(C)CCl,inactive,inactive,inactive,inactive,inactive,inactive,inactive,inactive,inactive,inactive,inactive,-0.792%,inactive,-1.42%,inactive,inactive,inactive,–,inactive,–
COc1ccc(C=O)cc1,inactive,inactive,–,inactive,–,inactive,inactive,–,–,–,–,0.954%,inactive,2.55%,inactive,inactive,inactive,inactive,inactive,inactive
Nc1ccc(Cc2ccc(N)cc2)cc1,inactive,–,inactive,inactive,inactive,inactive,inactive,inactive,inactive,inactive,inactive,1.41% and 1.54%,inactive,4.75% and 4.67%,–,inactive,25.1 µM (active),inactive,–,–
CCCCC(=O)Cl,inactive,inactive,inactive,inactive,inactive,inactive,inactive,inactive,inactive,inactive,inactive,–,inactive,6.67%,inactive,inactive,inactive,inactive,inactive,–
Nc1cc(Cl)cc(C(=O)O)c1Cl,inactive,inactive,inactive,inactive,inactive,inactive,–,inactive,inactive,inactive,inactive,7.92% and 6.33%,inactive,3.15% and -3.28%,inactive,inactive,–,inactive,inactive,–
CCCCOC(C)=O,inactive,inactive,inactive,inactive,inactive,inactive,inactive,–,inactive,inactive,inactive,-0.098%,inactive,–,inactive,inactive,inactive,inactive,inactive,inactive
Nc1cc(Cl)cc(Cl)c1,inactive,inactive,–,inactive,inactive,inactive,–,inactive,inactive,inactive,inactive,-0.276%,inactive,-0.532%,inactive,inactive,–,inactive,inactive,inactive
CC(=O)NNc1ccccc1,inactive,inactive,inactive,inactive,inactive,inactive,inactive,inactive,inactive,inactive,inactive,2.76%,inactive,-6.67%,inactive,–,–,inactive,inactive,inactive
